Laboratory results taken from PubChem BioAssay (NCI).
Compounds without any hit were thinned out: in the full panel of roughly 83,000, 20% have a hit.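 Cell lines were cultured in 96-well plates, exposed to a single compound concentration, and assessed for percent growth 48 hours later.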 Values without a mark were called inactive. Activity calls are given as the source filed them. The calls were made as follows: active = growth percent below 10; inactive = the rest.

Each compound was assayed on A498 renal (assay: NCI-60 one-dose screen, 48 h (100 = growth as untreated, 0 = no growth, -100 = all killed)). Conditions: 10 µM unless noted.
With `[Cl][Ru].c1ccc(-c2cccc(-c3ccccn3)n2)nc1.c1ccc(-c2ccnc3c2ccc2c(-c4ccccc4)ccnc23)cc1` the growth was 54.9%. With `COc1ccccc1/C=C/C=N/NC1=NC2C(S1)N(C)C(=O)N2C` (stereo not drawn) the growth was -18.2% (active). Work on `O=C(c1ccc(O)cc1)C1[C@H](c2ccc(Cl)cc2)[C@@H](c2ccccc2)NC12C(=O)Nc1ccc(Cl)cc12` (stereo partly drawn) yielded a growth of 50.8%. `Nc1cc(-c2c[nH]c3ccccc23)nc2cc(-c3c[nH]c4ccccc34)nn12` was tested, and the growth was 42.3%. Compound `Cc1nc2cnc(N)c(C#Cc3cncc(C(=O)Nc4ccc(Cl)c(C(F)(F)F)c4)c3)c2nc1C` has a growth of 55.4%. Work on `CCN1C(=S)N(CC)C2C1N=C(SC)N2/N=C/C=C/c1ccccc1[N+](=O)[O-]` (stereo not drawn) yielded a growth of 111%. For `COC1CCN(Cc2ccc3c(NNC(=O)c4cnccn4)nc4cc(F)ccc4n23)C1` (stereo not drawn), the growth was 30.6%. For `CS(=O)(=O)Nc1ccc(-c2nn(-c3ccc(S(C)(=O)=O)cc3)cc2/C=C/C(=O)c2ccc(NC(=O)CO[N+](=O)[O-])cc2)cc1`, the growth was 110%. `O=C(Nc1nc2ccc(O)cc2s1)c1cccc(C(F)(F)F)c1` gave a growth of 78.9%. With `c1ccc2c(NCCCn3ccnc3)c3oc4ccccc4c3nc2c1` the growth was -18.2% (active). In the case of `CC(C)NC(=O)c1cc(-c2ccc(NC(=O)Nc3ccc(N4CCOCC4)c(C(F)(F)F)c3)cc2)nc2cccnc12`, the growth is reported as 25.6%. `Cn1c(SCC(=O)c2cccs2)nc2ccccc2c1=O` showed a growth of 63.9%. Work on `CS(=O)(=O)c1ccc(-c2nc3ccccn3c2/C=N/Nc2nc(-c3ccc(Br)cc3)cs2)cc1` yielded a growth of 78%.
